# Assay results taken from the supplement of paper PMC4466140.
# Key:
# Test in all cases: SPOT peptide array binding signal intensity (averaged, normalized) (arbitrary units (background-subtracted, floor 0; scale differs between SH3 domains)); higher = stronger binding of the SH3 domain to the peptide
# [1] = biological target: CaNbp2
# Protocol: (§1)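 GST-tagged SH3 domains from S. cerevisiae (Sc), A. gossypii (Ag), C. albicans (Ca) and S. pombe (Sp) were incubated at 10 ug/ml overnight at 4 C on cellulose SPOT membranes carrying 292 synthetic 15-mer peptides mined from the S. cerevisiae proteome (cysteines replaced by serines). Binding was detected with anti-GST antibody, HRP secondary and chemiluminescence, quantified with Genespotter, and reported as normalized spot intensities averaged over biological replicates.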
# [2] = biological target: CaRvs167
# Protocol: as §1
# [3] = biological target: CaRvs167-3
# Protocol: as §1
# [4] = biological target: CaSho1
# Protocol: as §1
# [5] = biological target: CaSla1-D1-D2
# Protocol: as §1
# [6] = biological target: CaSla1-D3
# Protocol: as §1
# [7] = biological target: ScAbp1
# Protocol: as §1
# [8] = biological target: ScBbc1
# Protocol: as §1
# [9] = biological target: ScBem1-D1
# Protocol: as §1
# [10] = biological target: ScBzz1-D1
# Protocol: as §1
# [11] = biological target: ScBzz1-D2
# Protocol: as §1
# [12] = biological target: ScCyk3
# Protocol: as §1
# [13] = biological target: ScFus1
# Protocol: as §1
# [14] = biological target: ScHof1
# Protocol: as §1
# [15] = biological target: ScHse1
# Protocol: as §1
# [16] = biological target: ScLsb1
# Protocol: as §1
# [17] = biological target: ScLsb2
# Protocol: as §1
# [18] = biological target: ScLsb3
# Protocol: as §1
# [19] = biological target: ScLsb4
# Protocol: as §1
# [20] = biological target: ScMyo3
# Protocol: as §1
# [21] = biological target: ScMyo5
# Protocol: as §1
# [22] = biological target: ScNbp2
# Protocol: as §1
# [23] = biological target: ScPex13
# Protocol: as §1
# [24] = biological target: ScRvs167
# Protocol: as §1
# [25] = biological target: ScSho1
# Protocol: as §1
# [26] = biological target: ScSla1-D1-D2
# Protocol: as §1
# [27] = biological target: ScSla1-D3
# Protocol: as §1
# [28] = biological target: SpAbp1-D1
# Protocol: as §1
# [29] = biological target: SpBbc1
# Protocol: as §1
# [30] = biological target: SpBzz1-D1
# Protocol: as §1
# [31] = biological target: SpBzz1-D2
# Protocol: as §1
# [32] = biological target: SpCyk3
# Protocol: as §1
# [33] = biological target: SpHof1
# Protocol: as §1
# [34] = biological target: SpHof1-2
# Protocol: as §1
# [35] = biological target: SpHof1-3
# Protocol: as §1
# [36] = biological target: SpHse1
# Protocol: as §1
# [37] = biological target: SpLsb1
# Protocol: as §1
# [38] = biological target: SpLsb4
# Protocol: as §1
# [39] = biological target: SpMyo1
# Protocol: as §1
# [40] = biological target: SpNbp2
# Protocol: as §1
# [41] = biological target: SpPex13
# Protocol: as §1
# [42] = biological target: SpRvs167
# Protocol: as §1
# [43] = biological target: SpSla1-D1-D2
# Protocol: as §1
# [44] = biological target: SpSla1-D3
# Protocol: as §1
binder,measurement,setting,value
RLSRLLLSLPPESFT,SPOT peptide array binding signal intensity,[1],287
same,SPOT peptide array binding signal intensity,[2],64.2
same,SPOT peptide array binding signal intensity,[3],1010
same,SPOT peptide array binding signal intensity,[4],588
same,SPOT peptide array binding signal intensity,[5],≤ 0
same,SPOT peptide array binding signal intensity,[6],45.5
same,SPOT peptide array binding signal intensity,[7],49
same,SPOT peptide array binding signal intensity,[8],1.25
same,SPOT peptide array binding signal intensity,[9],102
same,SPOT peptide array binding signal intensity,[10],94
same,SPOT peptide array binding signal intensity,[11],118
same,SPOT peptide array binding signal intensity,[12],89
same,SPOT peptide array binding signal intensity,[13],1180
same,SPOT peptide array binding signal intensity,[14],1
same,SPOT peptide array binding signal intensity,[15],1930
same,SPOT peptide array binding signal intensity,[16],1.5
same,SPOT peptide array binding signal intensity,[17],9
same,SPOT peptide array binding signal intensity,[18],127
same,SPOT peptide array binding signal intensity,[19],4.5
same,SPOT peptide array binding signal intensity,[20],≤ 0
same,SPOT peptide array binding signal intensity,[21],6
same,SPOT peptide array binding signal intensity,[22],176
same,SPOT peptide array binding signal intensity,[23],1.75
same,SPOT peptide array binding signal intensity,[24],20.3
same,SPOT peptide array binding signal intensity,[25],1770
same,SPOT peptide array binding signal intensity,[26],≤ 0
same,SPOT peptide array binding signal intensity,[27],5.75
same,SPOT peptide array binding signal intensity,[28],198
same,SPOT peptide array binding signal intensity,[29],0.5
same,SPOT peptide array binding signal intensity,[30],315
same,SPOT peptide array binding signal intensity,[31],≤ 0
same,SPOT peptide array binding signal intensity,[32],10
same,SPOT peptide array binding signal intensity,[33],252
same,SPOT peptide array binding signal intensity,[34],24.2
same,SPOT peptide array binding signal intensity,[35],441
same,SPOT peptide array binding signal intensity,[36],1330
same,SPOT peptide array binding signal intensity,[37],1.25
same,SPOT peptide array binding signal intensity,[38],20
same,SPOT peptide array binding signal intensity,[39],6.5
same,SPOT peptide array binding signal intensity,[40],76
same,SPOT peptide array binding signal intensity,[41],16
same,SPOT peptide array binding signal intensity,[42],13.7
same,SPOT peptide array binding signal intensity,[43],≤ 0
same,SPOT peptide array binding signal intensity,[44],6
